Our source for the outcome values is PubChem BioAssay AID1671192 (National Center for Advancing Translational Sciences (NCATS), 2021).

Inconclusive results are not listed. The source made the active and inactive calls. Calls come from the whole dose curve; as a rule, active = well fitted curve in the direction sought with a large enough effect; inconclusive = small, poorly fitted or top-dose-only effect, or another doubt; inactive = no such curve, though single readings can be large or run the other way.

Polyunsaturated fatty acid lipoxygenase ALOX15 (Homo sapiens), sequence (P16050 whole entry, looked up): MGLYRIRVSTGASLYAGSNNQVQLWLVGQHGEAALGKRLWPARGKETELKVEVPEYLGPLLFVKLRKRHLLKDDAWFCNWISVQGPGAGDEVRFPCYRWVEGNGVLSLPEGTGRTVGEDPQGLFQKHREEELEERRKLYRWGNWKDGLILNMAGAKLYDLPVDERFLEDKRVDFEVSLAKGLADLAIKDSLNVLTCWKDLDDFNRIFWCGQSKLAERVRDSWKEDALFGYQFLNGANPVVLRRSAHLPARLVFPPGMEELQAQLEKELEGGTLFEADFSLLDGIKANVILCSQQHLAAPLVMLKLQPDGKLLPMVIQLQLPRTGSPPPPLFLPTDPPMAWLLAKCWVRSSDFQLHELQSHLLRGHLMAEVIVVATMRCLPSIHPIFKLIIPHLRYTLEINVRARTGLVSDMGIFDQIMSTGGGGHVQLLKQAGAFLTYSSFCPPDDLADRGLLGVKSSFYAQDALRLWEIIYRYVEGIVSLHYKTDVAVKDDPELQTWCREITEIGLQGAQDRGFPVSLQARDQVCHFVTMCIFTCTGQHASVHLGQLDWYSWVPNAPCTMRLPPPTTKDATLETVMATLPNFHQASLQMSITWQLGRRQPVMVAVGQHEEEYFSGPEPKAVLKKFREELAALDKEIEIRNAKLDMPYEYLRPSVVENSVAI

The target in this test is Polyunsaturated fatty acid lipoxygenase ALOX15 (Homo sapiens) (UniProt P16050). Nature of the test: Counterscreen qHTS for inhibitors of human arachidonate 12S-lipoxygenase (ALOX12): ALOX15 Assay. Particulars: purified ALOX15 enzyme activity; series mostly up to 110 µM. Summed up:
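Purified human ALOX15 (15hLO-1) at 40 nM in 25 mM HEPES, 0.01% Triton X-100, pH 7.5, preincubated with compound 15 min at RT. Then 50 uM arachidonic acid for 30 min; hydroperoxide detected by Fe-xylenol orange as the 573/405 nm absorbance ratio.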
`C[S+](=O)([O-])N1Cc2ccccc2CC2(CCN(CC3CCNC3)CC2)C1` (stereo not drawn): the compound was classed as inactive.

Consider `COc1ccc(OC)c([S+](=O)([O-])c2nnn3c2nc(NCc2ccc(F)cc2)c2ccccc23)c1`, for which the result was inactive.

For `CCN1CCC2(Cc3ccccc3CN(C(=O)Cc3ccccc3)C2)C1` (stereo not drawn), the compound was called inactive.

On to `CC(=O)NCCCC(=O)N1CCOC2(CCN(C(=O)CCCN)CC2)C1`, for which the result was inactive.

For `CC(C)CNC(=O)c1cc(C2CC2)nc2onc(C3CCCNC3)c12` (stereo not drawn), the compound was classed as inactive.

For `O=C1NCc2ccccc2CC12CCN(Cc1ccc(Cl)s1)C2` (stereo not drawn), the compound was classed as inactive.

In the case of `COCCNc1ncnc2c1CN(C1CCCNCC1)C(=O)CN2C` (stereo not drawn), the outcome was inactive.

For the compound `COc1cccc(O)c1CN1CCCC12Cc1ccccc1CNC2=O` (stereo not drawn), the result was inactive.

On to `CCCC(=O)N1Cc2ccccc2CC2(CCCN(C)C2)C1` (stereo not drawn), for which the compound was called inactive.

In the case of `CCc1ccc(CN2CCC3(CC2)Cc2ccccc2CNC3=O)s1`, the compound was called inactive.

On to `FC(F)(F)c1ccc(CN2CCCC3(CC(c4cccc(C(F)(F)F)c4)=NO3)C2)cc1` (stereo not drawn), for which the result was inactive.

Consider `NCc1ccc(-c2ccc(OC(F)(F)F)cc2)cc1`, for which the compound was called inactive.

For the compound `CNCc1cccn1C`, the outcome was inactive.

On to `O=Cc1cccc(N2CCN(C(=O)c3ccc4c(c3)OCO4)CC2=O)c1`, for which the call was inactive.

On to `CC(=O)Nc1ccc(CN2CC3(C2)C(=O)Nc2ccccc23)cc1`, for which the call was inactive.

As to `CN1CC(=O)N(C2CCCNCC2)Cc2c(NCc3ccc4c(c3)OCO4)ncnc21` (stereo not drawn), the compound was called inactive.

For the compound `CN1CC(=O)N(c2ccccc2F)Cc2c(NC3CCNCC3)ncnc21`, the compound was called inactive.

`COc1ccc(CN2CCC3(Cc4ccccc4CNC3=O)C2)c(O)c1` (stereo not drawn): the compound was classed as inactive.

Turning to `O=C1NCc2ccccc2CC12CCN(Cc1cccc(F)c1F)C2` (stereo not drawn), the result was inactive.

Turning to `COCCNC(=O)c1cc(C)nc2onc(C3CCCNC3)c12` (stereo not drawn), the outcome was inactive.

As to `O=C(Nc1ccc(Cl)cc1Cl)c1c[nH]c2cccnc12`, the call was inactive.

For the compound `CCOc1cccc(CN2CCCC23Cc2ccccc2CNC3=O)c1` (stereo not drawn), the call was inactive.

Take `COc1ccc2c(c1)CCCN2C1CNC1`: the compound was called inactive.

For the compound `C[C@H](C(=O)N1Cc2ccccc2CC2(CCN(C)C2)C1)c1ccccc1` (stereo partly drawn), the outcome was inactive.

For `CN1CC(=O)N(C2CCNC2)Cc2c(NC3CCCC3)ncnc21` (stereo not drawn), the call was inactive.

In the case of `CN1CC(=O)N(C2CCCNCC2)Cc2c1ncnc2N1CCCC(F)C1` (stereo not drawn), the outcome was inactive.

For the compound `CNCc1ccccc1Cl`, the compound was called inactive.

With `O=C1NC(=NC2CCCCC2)C2(CCN(Cc3ccc(F)cc3)C2)N1c1cccnc1` (stereo not drawn), the compound was called inactive.

For `CCN1CCCCC12Cc1ccccc1CN(C(=O)C1CCN(C)CC1)C2` (stereo not drawn), the outcome was inactive.

Turning to `Cc1ccsc1CN1CCC2(Cc3ccccc3CNC2=O)C1` (stereo not drawn), the call was inactive.

Take `O=C(c1cc(C2CC2)nc2c1c(C1CCCN1)nn2-c1ccccc1)N1CCC(F)CC1` (stereo not drawn): the call was inactive.

Turning to `COc1ccc(N2CC3CCC(C2)N3C(=O)NC(C)C)cc1`, the result was inactive.

Consider `CCOC(=O)N1CCC(NC)CC1`, for which the outcome was inactive.

`CC[C@@H](Nc1ncnc2c1CN(C1CCCNCC1)C(=O)CN2C)c1ccccc1` (stereo partly drawn): the outcome was inactive.

Consider `COc1ccc(CC(=O)N2Cc3ccccc3CC3(CCCN(C)C3)C2)cc1` (stereo not drawn), for which the compound was called inactive.

For `CCCN1CCCC12Cc1ccccc1CN(C(=O)CCCC(=O)O)C2` (stereo not drawn), the compound was classed as inactive.

For `CC(C)NC(=O)NC1CC2(CCN(C(=O)Cc3ccc(O)cc3)CC2)c2ccccc21` (stereo not drawn), the outcome was inactive.

With `CCc1ccc(CN2CCCC23Cc2ccccc2CNC3=O)cc1` (stereo not drawn), the compound was called inactive.
